About 79,000 compounds went through this panel and 15% of them were active in at least one assay; those are over-represented in the sample as a whole. Calls of active or inactive are those of the source. Rule as the data show it: active = growth inhibition above about 70%; inactive = the rest.
Experiments:
[1] = NCI Yeast Anticancer Drug Screen. Data for the rad52 strain (AID 147);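 also: 0% = growth of vehicle-treated control cultures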; conditions: S. cerevisiae rad52 mutant growth inhibition, active compounds read high
How it was run: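 Yeast strain carrying a DNA damage repair alteration was exposed to test compounds. Growth inhibition was measured relative to vehicle-treated controls.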

[2] = NCI Yeast Anticancer Drug Screen. Data for the wt1 strain (AID 149);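 also: 0% = growth of vehicle-treated wt1 cultures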; conditions: S. cerevisiae wt1 strain (SPY 50644) growth inhibition, active compounds read high
How it was run: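 The wt1 strain was treated with compounds, and growth was compared with vehicle-treated cultures to give inhibition.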

[3] = NCI Yeast Anticancer Drug Screen. Data for the rad50EPP+ strain (AID 151);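 also: 0% = growth of vehicle-treated control cultures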; conditions: S. cerevisiae rad50 mutant strain, active compounds read high
How it was run: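 Yeast strain carrying rad50 alteration (rad50EPP+) exposed to compounds; growth inhibition measured relative to vehicle-treated controls.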

[4] = NCI Yeast Anticancer Drug Screen. Data for the mgt1 strain (AID 153); conditions: S. cerevisiae mgt1 mutant growth inhibition, active compounds read high
How it was run: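 Yeast mgt1 strain (DNA repair/cell-cycle alteration panel) exposed to compounds; growth inhibition measured relative to vehicle-treated controls.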

[5] = NCI Yeast Anticancer Drug Screen. Data for the rad50 strain (AID 155);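 also: 0% = growth of vehicle-only cultures of the same strain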; conditions: S. cerevisiae rad50 strain growth inhibition, active compounds read high
How it was run: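 Cells are treated with compound, grown, and their growth is then scored against vehicle-only cultures of the same repair-deficient yeast strain.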

[6] = NCI Yeast Anticancer Drug Screen. Data for the mec2-1 strain (AID 157); conditions: S. cerevisiae mec2-1 strain, active compounds read high
How it was run: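 mec2-1 yeast strain, carrying an alteration in DNA damage repair or cell cycle control, was exposed to compounds; growth inhibition was measured relative to vehicle-treated controls.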

[7] = NCI Yeast Anticancer Drug Screen. Data for the rad14 strain (AID 159);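 also: 0% = growth of vehicle-treated control cultures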; conditions: S. cerevisiae rad14 strain growth inhibition, active compounds read high
How it was run: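 Readout: yeast growth inhibition, referenced to vehicle-only cultures. Strain bears a defined alteration in DNA damage repair.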

[8] = NCI Yeast Anticancer Drug Screen. Data for the CLN2oe strain (AID 163);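 also: 0% = growth of vehicle-only control cultures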; conditions: S. cerevisiae CLN2oe strain, active compounds read high
How it was run: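 Yeast cells carrying a defined cell-cycle control alteration were exposed to test compounds. Growth inhibition was scored against vehicle-treated control cultures.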

[9] = NCI Yeast Anticancer Drug Screen. Data for the bub3 strain (AID 167); conditions: S. cerevisiae bub3 mutant strain, active compounds read high
How it was run: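 Part of a panel of yeast mutants defective in DNA damage repair or cell cycle regulation. Each strain is grown with compound, and inhibition is calculated relative to solvent-treated cultures.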

[10] = NCI Yeast Anticancer Drug Screen. Data for the wt2 strain (AID 169);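 also: 0% = growth of vehicle-treated yeast cultures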; conditions: S. cerevisiae wt2 strain growth inhibition, active compounds read high
How it was run: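 Yeast cells were exposed to test compounds, and growth inhibition was measured relative to vehicle-treated controls.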

[11] = NCI Yeast Anticancer Drug Screen. Data for the sgs1 strain (AID 173);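 also: 0% = growth of vehicle-only control cultures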; conditions: S. cerevisiae sgs1 mutant, active compounds read high
How it was run: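 Yeast mutant strains carrying defined defects in DNA damage repair or cell cycle control were exposed to test compounds. Growth inhibition was scored against vehicle-treated controls.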

[12] = NCI Yeast Anticancer Drug Screen. Data for the mlh1 rad18 strain (AID 175); conditions: S. cerevisiae mlh1 rad18 strain growth inhibition, active compounds read high
How it was run: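 Growth inhibition of the yeast strain was measured after compound exposure and expressed relative to vehicle-treated controls. The strain carries defined defects in DNA damage repair.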

[13] = NCI Yeast Anticancer Drug Screen. Data for the rad18 strain (AID 177); conditions: S. cerevisiae rad18 mutant growth inhibition, active compounds read high
How it was run: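 Yeast carrying a defined DNA damage repair alteration were exposed to compounds. Growth inhibition was expressed relative to vehicle-treated controls.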

[14] = NCI Yeast Anticancer Drug Screen. Data for the sgs1 mgt1 strain (AID 161);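 also: 0% = growth of cultures given vehicle only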; conditions: S. cerevisiae sgs1 mgt1 strain, active compounds read high
How it was run: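 Compounds are added to genetically altered yeast, and growth is compared with cultures given vehicle alone to give percent inhibition.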

[15] = NCI Yeast Anticancer Drug Screen. Data for the cln2 rad14 strain (AID 165);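 also: 0% = growth equal to vehicle treated cultures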; conditions: S. cerevisiae cln2 rad14 strain, active compounds read high
How it was run: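 Yeast carrying cln2 and rad14 alterations (cell cycle control and DNA damage repair) were exposed to compounds. Growth inhibition was measured against vehicle-treated controls.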

[16] = NCI Yeast Anticancer Drug Screen. Data for the mlh1 strain (AID 171);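 also: 0% = growth of vehicle-treated control cultures of the same strain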; conditions: S. cerevisiae mlh1 strain growth inhibition, active compounds read high
How it was run: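 Yeast carrying a defined genetic alteration in DNA damage repair or cell cycle control were exposed to test compounds. Growth inhibition was measured relative to vehicle-treated controls.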

[17] = at 5.0 µM (retest, dose inferred, filed as 0.5)
[18] = at 50.0 µM (retest, dose inferred, filed as 5.0)

Measured: growth inhibition

COc1ccc2nc3cccc([N+](=O)[O-])c3c(NCCN(CCO)CCO)c2c1
active: [1]; at 1.2 µM 75% | [1]; at 3.7 µM 92% | [1]; at 11.0 µM 94% | [1]; at 33.0 µM 96% | [1]; at 100.0 µM 96% | [2]; at 33.0 µM 73% | [2]; at 100.0 µM 77% | [3]; at 33.0 µM 78% | [3]; at 100.0 µM 94% | [4]; at 33.0 µM 71% | [4]; at 100.0 µM 75% | [5]; at 3.7 µM 81% | [5]; at 11.0 µM 91% | [5]; at 33.0 µM 94% | [5]; [18] 96% | [5]; at 50.0 µM 81.2% | [5]; at 100.0 µM 94% | [6]; at 3.7 µM 82% | [6]; at 11.0 µM 95% | [6]; at 33.0 µM 97% | [6]; [18] 97% | [6]; at 50.0 µM 86.2% | [6]; at 100.0 µM 97% | [7]; at 1.2 µM 84% | [7]; at 3.7 µM 96% | [7]; at 11.0 µM 98% | [7]; at 33.0 µM 98% | [7]; at 100.0 µM 98% | [8]; at 100.0 µM 91% | [9]; [18] 86% | [9]; at 100.0 µM 96% | [10]; at 100.0 µM 93% | [11]; at 1.2 µM 80% | [11]; at 3.7 µM 90% | [11]; at 11.0 µM 93% | [11]; at 33.0 µM 95% | [11]; at 100.0 µM 96% | [12]; [18] 97% | [12]; at 50.0 µM 74.5% | [13]; at 1.2 µM 94% | [13]; at 3.7 µM 96% | [13]; at 11.0 µM 96% | [13]; at 33.0 µM 95% | [13]; at 100.0 µM 95%
inactive: [2]; at 1.2 µM -2% | [2]; at 3.7 µM 6% | [2]; at 11.0 µM 31% | [3]; at 1.2 µM 3% | [3]; at 3.7 µM 13% | [3]; at 11.0 µM 44% | [4]; at 1.2 µM -3% | [4]; at 3.7 µM 2% | [4]; at 11.0 µM 29% | [5]; at 1.2 µM 43% | [5]; [17] 42% | [6]; at 1.2 µM 14% | [6]; [17] 13% | [8]; at 1.2 µM -5% | [8]; at 3.7 µM -5% | [8]; at 11.0 µM 11% | [8]; at 33.0 µM 61% | [9]; at 1.2 µM -13% | [9]; at 3.7 µM -18% | [9]; [17] -41% | [9]; at 11.0 µM -2% | [9]; at 33.0 µM 52% | [9]; at 50.0 µM 43.6% | [10]; at 1.2 µM -2% | [10]; at 3.7 µM -1% | [10]; at 11.0 µM 11% | [10]; at 33.0 µM 53% | [12]; [17] 68%

CC(C)=CC(=O)O[C@@H]1CC(C)(C)CC2C3=CCC4[C@]56CC[C@](O)(OC5)C(C)(C)C6CC[C@@]4(C)C3(C)CC[C@]21C(=O)O (stereo not given in full)
active: [1]; at 11.0 µM 80% | [1]; at 33.0 µM 93% | [1]; at 100.0 µM 92% | [2]; at 11.0 µM 85% | [2]; at 33.0 µM 93% | [2]; at 100.0 µM 92% | [4]; at 33.0 µM 89% | [4]; at 100.0 µM 91% | [5]; at 11.0 µM 75% | [5]; at 33.0 µM 94% | [5]; [18] 88% | [5]; at 50.0 µM 82.3% | [5]; at 100.0 µM 90% | [6]; at 33.0 µM 88% | [6]; [18] 87% | [6]; at 50.0 µM 83.2% | [6]; at 100.0 µM 89% | [14]; [18] 89% | [14]; at 50.0 µM 85.2% | [8]; at 11.0 µM 85% | [8]; at 33.0 µM 95% | [8]; at 100.0 µM 93% | [15]; [18] 92% | [15]; at 50.0 µM 79.3% | [9]; at 11.0 µM 81% | [9]; at 33.0 µM 92% | [9]; [18] 91% | [9]; at 50.0 µM 81.3% | [9]; at 100.0 µM 92% | [10]; at 33.0 µM 91% | [10]; at 100.0 µM 94% | [16]; at 33.0 µM 87% | [16]; at 100.0 µM 90% | [11]; at 11.0 µM 83% | [11]; at 33.0 µM 95% | [11]; at 100.0 µM 95% | [12]; [18] 90% | [12]; at 50.0 µM 78% | [13]; at 33.0 µM 95% | [13]; at 100.0 µM 94%
inactive: [1]; at 1.2 µM 2% | [1]; at 3.7 µM 37% | [2]; at 1.2 µM -23% | [2]; at 3.7 µM 44% | [3]; at 1.2 µM -9% | [3]; at 3.7 µM -1% | [3]; at 11.0 µM 7% | [3]; at 33.0 µM 14% | [3]; at 100.0 µM 6% | [4]; at 1.2 µM -15% | [4]; at 3.7 µM 11% | [4]; at 11.0 µM 57% | [5]; at 1.2 µM 1% | [5]; at 3.7 µM 36% | [5]; [17] 10% | [6]; at 1.2 µM -8% | [6]; at 3.7 µM 31% | [6]; [17] 27% | [6]; at 11.0 µM 69% | [14]; [17] 11% | [8]; at 1.2 µM -5% | [8]; at 3.7 µM 54% | [15]; [17] 33% | [9]; at 1.2 µM -18% | [9]; at 3.7 µM 27% | [9]; [17] 25% | [10]; at 1.2 µM -11% | [10]; at 3.7 µM 18% | [10]; at 11.0 µM 61% | [16]; at 1.2 µM -13% | [16]; at 3.7 µM 21% | [16]; at 11.0 µM 58% | [11]; at 1.2 µM -3% | [11]; at 3.7 µM 46% | [12]; [17] -11% | [13]; at 1.2 µM 9% | [13]; at 3.7 µM 42% | [13]; at 11.0 µM 36%

— PubChem BioAssay (NCI)
